Sequences and labels used below:
T1: RBFOX1 RRM RbFoxmut (Fox-RRM*) (Homo sapiens, UniProt Q9NWB1 109-208, R118D;E147R;N151S;E152T)
T1 sequence: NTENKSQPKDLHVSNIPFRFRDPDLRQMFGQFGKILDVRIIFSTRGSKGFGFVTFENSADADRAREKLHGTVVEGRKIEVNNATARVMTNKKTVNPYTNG

B1: CCCAAUU (DNA:RNA)
RNA: GGGAGACCGGAAUUCAGAUUGUCCCCCAAUUUUAAAUCCCGUCGUAGCCACCA
DNA 1: CAATCTGAATTCCGGTCTCCC
DNA 2: TGGTGGCTACGACGGGATT
B2: GUAUUUG (DNA:RNA)
RNA: B1 RNA with C25G, C26U, C27A, A28U, A29U, U31G
DNA 1: CAATCTGAATTCCGGTCTCCC
DNA 2: TGGTGGCTACGACGGGATT
B3: CCUUCAG (DNA:RNA)
RNA: B1 RNA with C27U, A28U, A29C, U30A, U31G
DNA 1: CAATCTGAATTCCGGTCTCCC
DNA 2: TGGTGGCTACGACGGGATT
B4: UGUCGGU (DNA:RNA)
RNA: B1 RNA with C25U, C26G, C27U, A28C, A29G, U30G
DNA 1: CAATCTGAATTCCGGTCTCCC
DNA 2: TGGTGGCTACGACGGGATT
B5: ACGAACU (DNA:RNA)
RNA: B1 RNA with C25A, C27G, U30C
DNA 1: CAATCTGAATTCCGGTCTCCC
DNA 2: TGGTGGCTACGACGGGATT
B6: ACUUGCG (DNA:RNA)
RNA: B1 RNA with C25A, C27U, A28U, A29G, U30C, U31G
DNA 1: CAATCTGAATTCCGGTCTCCC
DNA 2: TGGTGGCTACGACGGGATT
B7: UUGUGCC (DNA:RNA)
RNA: GGGAGACCGGAAUUCAGAUUGUCCUUGUGCCUUAAAUCCCGUCGUAGCCACCA
DNA 1: CAATCTGAATTCCGGTCTCCC
DNA 2: TGGTGGCTACGACGGGATT
B8: UGCUGGC (DNA:RNA)
RNA: B7 RNA with U26G, G27C, C30G
DNA 1: CAATCTGAATTCCGGTCTCCC
DNA 2: TGGTGGCTACGACGGGATT
B9: GUGUGCC (DNA:RNA)
RNA: B7 RNA with U25G
DNA 1: CAATCTGAATTCCGGTCTCCC
DNA 2: TGGTGGCTACGACGGGATT
B10: CAGUGCC (DNA:RNA)
RNA: B7 RNA with U25C, U26A
DNA 1: CAATCTGAATTCCGGTCTCCC
DNA 2: TGGTGGCTACGACGGGATT
B11: UCCUGGC (DNA:RNA)
RNA: B7 RNA with U26C, G27C, C30G
DNA 1: CAATCTGAATTCCGGTCTCCC
DNA 2: TGGTGGCTACGACGGGATT
B12: AGUGCCU (DNA:RNA)
RNA: B1 RNA with C25A, C26G, C27U, A28G, A29C, U30C
DNA 1: CAATCTGAATTCCGGTCTCCC
DNA 2: TGGTGGCTACGACGGGATT
B13: CAGUGCG (DNA:RNA)
RNA: B7 RNA with U25C, U26A, C31G
DNA 1: CAATCTGAATTCCGGTCTCCC
DNA 2: TGGTGGCTACGACGGGATT
B14: UUGCCAC (DNA:RNA)
RNA: B7 RNA with U28C, G29C, C30A
DNA 1: CAATCTGAATTCCGGTCTCCC
DNA 2: TGGTGGCTACGACGGGATT
B15: ACUUGCC (DNA:RNA)
RNA: B7 RNA with U25A, U26C, G27U
DNA 1: CAATCTGAATTCCGGTCTCCC
DNA 2: TGGTGGCTACGACGGGATT
B16: CCGUGCC (DNA:RNA)
RNA: B7 RNA with U25C, U26C
DNA 1: CAATCTGAATTCCGGTCTCCC
DNA 2: TGGTGGCTACGACGGGATT
B17: UGGCUUG (DNA:RNA)
RNA: B7 RNA with U26G, U28C, G29U, C30U, C31G
DNA 1: CAATCTGAATTCCGGTCTCCC
DNA 2: TGGTGGCTACGACGGGATT
B18: CCUUAUC (DNA:RNA)
RNA: B1 RNA with C27U, A28U, U31C
DNA 1: CAATCTGAATTCCGGTCTCCC
DNA 2: TGGTGGCTACGACGGGATT
B19: AAAUGUC (DNA:RNA)
RNA: B7 RNA with U25A, U26A, G27A, C30U
DNA 1: CAATCTGAATTCCGGTCTCCC
DNA 2: TGGTGGCTACGACGGGATT
B20: CUAUAGG (DNA:RNA)
RNA: B1 RNA with C26U, C27A, A28U, U30G, U31G
DNA 1: CAATCTGAATTCCGGTCTCCC
DNA 2: TGGTGGCTACGACGGGATT
B21: CUGCGUG (DNA:RNA)
RNA: B7 RNA with U25C, U28C, C30U, C31G
DNA 1: CAATCTGAATTCCGGTCTCCC
DNA 2: TGGTGGCTACGACGGGATT
B22: CCUAGCA (DNA:RNA)
RNA: B1 RNA with C27U, A29G, U30C, U31A
DNA 1: CAATCTGAATTCCGGTCTCCC
DNA 2: TGGTGGCTACGACGGGATT
B23: UUGUUGC (DNA:RNA)
RNA: B7 RNA with G29U, C30G
DNA 1: CAATCTGAATTCCGGTCTCCC
DNA 2: TGGTGGCTACGACGGGATT
B24: UCCGUGC (DNA:RNA)
RNA: B1 RNA with C25U, A28G, A29U, U30G, U31C
DNA 1: CAATCTGAATTCCGGTCTCCC
DNA 2: TGGTGGCTACGACGGGATT
B25: GUCGUGC (DNA:RNA)
RNA: B7 RNA with U25G, G27C, U28G, G29U, C30G
DNA 1: CAATCTGAATTCCGGTCTCCC
DNA 2: TGGTGGCTACGACGGGATT
B26: UUGCUUG (DNA:RNA)
RNA: B7 RNA with U28C, G29U, C30U, C31G
DNA 1: CAATCTGAATTCCGGTCTCCC
DNA 2: TGGTGGCTACGACGGGATT
B27: GUGCUUG (DNA:RNA)
RNA: B7 RNA with U25G, U28C, G29U, C30U, C31G
DNA 1: CAATCTGAATTCCGGTCTCCC
DNA 2: TGGTGGCTACGACGGGATT
B28: UCCUUGC (DNA:RNA)
RNA: B7 RNA with U26C, G27C, G29U, C30G
DNA 1: CAATCTGAATTCCGGTCTCCC
DNA 2: TGGTGGCTACGACGGGATT
B29: CGGGAUC (DNA:RNA)
RNA: B1 RNA with C26G, C27G, A28G, U31C
DNA 1: CAATCTGAATTCCGGTCTCCC
DNA 2: TGGTGGCTACGACGGGATT
B30: GUAUUGU (DNA:RNA)
RNA: B7 RNA with U25G, G27A, G29U, C30G, C31U
DNA 1: CAATCTGAATTCCGGTCTCCC
DNA 2: TGGTGGCTACGACGGGATT
B31: GUCCCGU (DNA:RNA)
RNA: B1 RNA with C25G, C26U, A28C, A29C, U30G
DNA 1: CAATCTGAATTCCGGTCTCCC
DNA 2: TGGTGGCTACGACGGGATT
B32: CGGAUUG (DNA:RNA)
RNA: B1 RNA with C26G, C27G, A29U, U31G
DNA 1: CAATCTGAATTCCGGTCTCCC
DNA 2: TGGTGGCTACGACGGGATT
B33: CGUAUCG (DNA:RNA)
RNA: B1 RNA with C26G, C27U, A29U, U30C, U31G
DNA 1: CAATCTGAATTCCGGTCTCCC
DNA 2: TGGTGGCTACGACGGGATT
B34: GUCCGGA (DNA:RNA)
RNA: B7 RNA with U25G, G27C, U28C, C30G, C31A
DNA 1: CAATCTGAATTCCGGTCTCCC
DNA 2: TGGTGGCTACGACGGGATT
B35: GGAUUGU (DNA:RNA)
RNA: B1 RNA with C25G, C26G, C27A, A28U, A29U, U30G
DNA 1: CAATCTGAATTCCGGTCTCCC
DNA 2: TGGTGGCTACGACGGGATT
B36: GUAUCGU (DNA:RNA)
RNA: B7 RNA with U25G, G27A, G29C, C30G, C31U
DNA 1: CAATCTGAATTCCGGTCTCCC
DNA 2: TGGTGGCTACGACGGGATT
B37: UGAUAUC (DNA:RNA)
RNA: B7 RNA with U26G, G27A, G29A, C30U
DNA 1: CAATCTGAATTCCGGTCTCCC
DNA 2: TGGTGGCTACGACGGGATT
B38: CACCGGA (DNA:RNA)
RNA: B1 RNA with C26A, A28C, A29G, U30G, U31A
DNA 1: CAATCTGAATTCCGGTCTCCC
DNA 2: TGGTGGCTACGACGGGATT
B39: UGAUAUA (DNA:RNA)
RNA: B1 RNA with C25U, C26G, C27A, A28U, U31A
DNA 1: CAATCTGAATTCCGGTCTCCC
DNA 2: TGGTGGCTACGACGGGATT
B40: UGAUAUG (DNA:RNA)
RNA: B1 RNA with C25U, C26G, C27A, A28U, U31G
DNA 1: CAATCTGAATTCCGGTCTCCC
DNA 2: TGGTGGCTACGACGGGATT
B41: CGUCCGU (DNA:RNA)
RNA: B1 RNA with C26G, C27U, A28C, A29C, U30G
DNA 1: CAATCTGAATTCCGGTCTCCC
DNA 2: TGGTGGCTACGACGGGATT

Substitutions are numbered along the chain they refer to; changes in the protein carry UniProt numbers. Over roughly 16,000 sequences, “ka relative to ugcaugu” has its median near 0.096; the highest 2% begin near 0.35. What follows is part of a selection rich in the highest values, with near analogues and random picks from the rest.

In this experiment the target is T1, RBFOX1 RRM RbFoxmut (Fox-RRM*). Put plainly: EMSA; HiTS-Eq, 1 nM pool, 10 min; buffer printed only for the single-RNA assays: 10 mM Tris pH 7.5, 150 mM NaCl, 3.4 mM EDTA, 0.001% NP-40, 30 C. To be noted: tags: His6 N-terminal (pET28a); label: 5' 32P. Summed up:
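Relative association constants, normalised to the cognate motif, were derived by comparing read counts of each RNA species with those of the control reaction. The RNA sequenced was the free fraction, separated by 8% native PAGE after a 10 min equilibration in 50 µL of 1 nM 5′-radiolabelled RNA (7 randomized nucleotides) with increasing concentrations of purified wild-type or mutant RbFox RRM.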
In general terms: Mobility shift assays separate free from complexed probe on a gel.
Regarding B1, the binding signal is 0.0634 KA relative to UGCAUGU.

On to B2, for which the binding signal was 0.17 KA relative to UGCAUGU.

As to B3, the binding signal is 0.114 KA relative to UGCAUGU.

With B4, the binding signal was 0.112 KA relative to UGCAUGU.

On to B5, for which the binding signal was 0.0682 KA relative to UGCAUGU.

On to B6, for which the binding signal is 0.156 KA relative to UGCAUGU.

Take B7: the binding signal was 0.46 KA relative to UGCAUGU.

Turning to B8, the binding signal was 0.119 KA relative to UGCAUGU.

B9: the binding signal is 0.22 KA relative to UGCAUGU.

With B10, the binding signal was 0.402 KA relative to UGCAUGU.

As for B11, the binding signal is 0.128 KA relative to UGCAUGU.

Turning to B12, the binding signal was 0.0968 KA relative to UGCAUGU.

In the case of B13, the binding signal is 0.148 KA relative to UGCAUGU.

With B14, the binding signal is 0.0642 KA relative to UGCAUGU.

Turning to B15, the binding signal was 0.372 KA relative to UGCAUGU.

Regarding B16, the binding signal was 0.264 KA relative to UGCAUGU.

As to B17, the binding signal is 0.92 KA relative to UGCAUGU.

Consider B18, for which the binding signal was 0.0522 KA relative to UGCAUGU.

For the molecule B19, the binding signal is 0.145 KA relative to UGCAUGU.

On to B20, for which the binding signal is 0.0751 KA relative to UGCAUGU.

As to B21, the binding signal was 0.232 KA relative to UGCAUGU.

Regarding B22, the binding signal is 0.119 KA relative to UGCAUGU.

As for B23, the binding signal was 0.148 KA relative to UGCAUGU.

Regarding B24, the binding signal is 0.084 KA relative to UGCAUGU.

Turning to B25, the binding signal is 0.167 KA relative to UGCAUGU.

In the case of B26, the binding signal is 0.503 KA relative to UGCAUGU.

As to B27, the binding signal is 0.511 KA relative to UGCAUGU.

On to B28, for which the binding signal was 0.108 KA relative to UGCAUGU.

On to B29, for which the binding signal was 0.141 KA relative to UGCAUGU.

Regarding B30, the binding signal was 0.309 KA relative to UGCAUGU.

B31: the binding signal is 0.11 KA relative to UGCAUGU.

Regarding B32, the binding signal is 0.522 KA relative to UGCAUGU.

As to B33, the binding signal was 0.263 KA relative to UGCAUGU.

In the case of B34, the binding signal is 0.0725 KA relative to UGCAUGU.

Regarding B35, the binding signal is 0.39 KA relative to UGCAUGU.

With B36, the binding signal is 0.461 KA relative to UGCAUGU.

In the case of B37, the binding signal is 0.145 KA relative to UGCAUGU.

In the case of B38, the binding signal is 0.0666 KA relative to UGCAUGU.

Take B39: the binding signal was 0.0947 KA relative to UGCAUGU.

For the molecule B40, the binding signal is 0.437 KA relative to UGCAUGU.

As for B41, the binding signal was 0.119 KA relative to UGCAUGU.
